Experimental data taken from PubChem BioAssay (NCI).
“And” between values parts separate entries of the source, which are not always exact repeats. Identical values can stand only once. The panel holds about 79,000 compounds, 15% with a hit somewhere; the sample as a whole holds those more often. Where a structure was tested more than once in an assay, its records may differ in their call. The source made the active and inactive calls. Rule as the data show it: active = growth inhibition above about 70%; inactive = the rest.

Assays:
[1] = NCI Yeast Anticancer Drug Screen. Data for the rad50 strain (AID 155);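 also: 0% = growth of vehicle-only cultures of the same strain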; settings: S. cerevisiae rad50 strain growth inhibition, stronger effect = higher value
In short: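 Growth of the mutant yeast was measured after compound exposure and referenced to vehicle-treated cultures.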

[2] = NCI Yeast Anticancer Drug Screen. Data for the mec2-1 strain (AID 157); settings: S. cerevisiae mec2-1 strain, stronger effect = higher value
In short: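 Compounds were applied to mec2-1 yeast cells. Their growth was then compared with that of vehicle-treated cultures to give growth inhibition.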

[3] = NCI Yeast Anticancer Drug Screen. Data for the sgs1 mgt1 strain (AID 161);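 also: 0% = growth of cultures given vehicle only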; settings: S. cerevisiae sgs1 mgt1 strain, stronger effect = higher value
In short: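 Compounds are added to genetically altered yeast, and growth is compared with cultures given vehicle alone to give percent inhibition.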

[4] = NCI Yeast Anticancer Drug Screen. Data for the cln2 rad14 strain (AID 165);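 also: 0% = growth equal to vehicle treated cultures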; settings: S. cerevisiae cln2 rad14 strain, stronger effect = higher value
In short: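 Strain: cln2 rad14 yeast, altered in cell cycle control and DNA damage repair. Read-out: growth inhibition vs vehicle.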

[5] = NCI Yeast Anticancer Drug Screen. Data for the bub3 strain (AID 167); settings: S. cerevisiae bub3 mutant strain, stronger effect = higher value
In short: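 Whole-cell yeast assay. The mutant strain was incubated with compounds, and growth inhibition was determined by comparison with vehicle-treated cells.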

[6] = NCI Yeast Anticancer Drug Screen. Data for the mlh1 rad18 strain (AID 175); settings: S. cerevisiae mlh1 rad18 strain growth inhibition, stronger effect = higher value
In short: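 A repair-deficient yeast strain is exposed to test compound, and growth is scored relative to vehicle-treated controls.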

[7] = at 5.0 µM (retest, dose inferred, filed as 0.5)
[8] = at 50.0 µM (retest, dose inferred, filed as 5.0)

| Compound | growth inhibition [1, 7] | growth inhibition [1, 8] | growth inhibition ([1]; at 50.0 µM) | growth inhibition [2, 7] | growth inhibition [2, 8] | growth inhibition ([2]; at 50.0 µM) | growth inhibition [3, 7] | growth inhibition [3, 8] | growth inhibition ([3]; at 50.0 µM) | growth inhibition [4, 7] | growth inhibition [4, 8] | growth inhibition ([4]; at 50.0 µM) | growth inhibition [5, 7] | growth inhibition [5, 8] | growth inhibition ([5]; at 50.0 µM) | growth inhibition [6, 7] | growth inhibition [6, 8] | growth inhibition ([6]; at 50.0 µM) |
| --- | --- | --- | --- | --- | --- | --- | --- | --- | --- | --- | --- | --- | --- | --- | --- | --- | --- | --- |
| Cc1ccc(C(=O)CCl)o1 | -114% (inactive) | 97% (active) | 98.7% (active) | -29% (inactive) | 98% (active) | 99.7% (active) | -46% (inactive) | 94% (active) | 76% (active) | -54% (inactive) | 77% (active) | 71.4% (active) | -34% (inactive) | 98% (active) | 99.2% (active) | -96% (inactive) | 95% (active) | 98.5% (active) |
| O=C1C(F)=C(N2CC2)C(=O)C(F)=C1N1CC1 | 99% (active) | 99% (active) | 91.7% (active) | 100% (active) | 99% (active) | 94% (active) | 100% (active) | 99% (active) | 91% (active) | 100% (active) | 99% (active) | 91.5% (active) | 98% (active) | 99% (active) | 92.8% (active) | 99% (active) | 99% (active) | 91.5% (active) |
| CN(CCO)CCO | 18% (inactive) | 86% (active) | 6.55% (inactive) and -12.4% (inactive) | 3% (inactive) | 26% (inactive) | 7.5% (inactive) and 36.6% (inactive) | 5% (inactive) | 43% (inactive) | -0.35% (inactive) and 15.9% (inactive) | 1% (inactive) | 21% (inactive) | -8.05% (inactive) and 58.9% (inactive) | 1% (inactive) | 6% (inactive) | -9.75% (inactive) and 30.8% (inactive) | 10% (inactive) | 38% (inactive) | -11.8% (inactive) and 21.9% (inactive) |
| CCC1CCCCN1CC(C(C)=O)C(c1ccccc1)c1c(O)c2ccccc2oc1=O (stereo not drawn) | 13% (inactive) | 13% (inactive) | 78.2% (active) | 0% (inactive) | 0% (inactive) | 64.8% (inactive) | 5% (inactive) | 5% (inactive) | 79.3% (active) | -6% (inactive) | -6% (inactive) | 72.5% (active) | 6% (inactive) | 6% (inactive) | 71.3% (active) | 7% (inactive) | 7% (inactive) | 75.3% (active) |
| [Ni+2].[SH2+]C([SH2+])=Nc1ccccc1.[SH2+]C([SH2+])=Nc1ccccc1.c1ccc(C[P+](c2ccccc2)(c2ccccc2)c2ccccc2)cc1 | 14% (inactive) | 91% (active) | 97.9% (active) | 26% (inactive) | 88% (active) | 98% (active) | 21% (inactive) | 91% (active) | 97.8% (active) | -6% (inactive) | 87% (active) | 90.8% (active) | 8% (inactive) | 85% (active) | 95.3% (active) | 40% (inactive) | 98% (active) | 98.5% (active) |
| O=C(O)C1C2c3cccc4cccc(c34)C12 (stereo not drawn) | -139% (inactive) | 88% (active) | 44.8% (inactive) | -50% (inactive) | 72% (active) | 87.6% (active) | -56% (inactive) | 74% (active) | 40.4% (inactive) | -41% (inactive) | 78% (active) | 85.3% (active) | -59% (inactive) | 86% (active) | 93.2% (active) | -112% (inactive) | 81% (active) | 83.8% (active) |
| O=C1C=CC(=O)c2c(O)ccc(O)c21 | 99% (active) and 16% (inactive) | 17% (inactive) and 93% (active) | 89.1% (active) and 64% (inactive) | 99% (active) and -14% (inactive) | 14% (inactive) and 95% (active) | 91.5% (active) and 68.8% (inactive) | 97% (active) and -5% (inactive) | 19% (inactive) and 95% (active) | 91% (active) and 80.3% (active) | 98% (active) and 20% (inactive) | 16% (inactive) and 93% (active) | 88.8% (active) and 77.7% (active) | 99% (active) and 11% (inactive) | 80% (active) and 93% (active) | 89.6% (active) and 79.1% (active) | 99% (active) and -4% (inactive) | 21% (inactive) and 92% (active) | 88.4% (active) |
| Oc1ccc([Te]CCNCC[Te]c2ccc(O)cc2)cc1 | 58% (inactive) | 58% (inactive) | 40.8% (inactive) | 37% (inactive) | 37% (inactive) | 0.3% (inactive) | 40% (inactive) | 40% (inactive) | 16.1% (inactive) | 13% (inactive) | 13% (inactive) | 48.3% (inactive) | 29% (inactive) | 29% (inactive) | 30.9% (inactive) | 36% (inactive) | 36% (inactive) | 71.5% (active) |
| CCC1(CC)C(=O)[N-]C(=O)[N-]C1=O.[Au+].[Au+].c1ccc([PH+](c2ccccc2)c2ccccc2)cc1.c1ccc([PH+](c2ccccc2)c2ccccc2)cc1 | 99% (active) | 94% (active) | 1.75% (inactive) | 99% (active) | 97% (active) | 80.6% (active) | 99% (active) | 96% (active) | -4.5% (inactive) | 95% (active) | 96% (active) | 35.1% (inactive) | 99% (active) | 90% (active) | 2.2% (inactive) | 98% (active) | 96% (active) | 4.65% (inactive) |
| O=c1ccn(C2OC(CO)C(O)C2O)c(=O)[n]1[Hg][c]1ccccc1 (stereo not drawn) | 99% (active) | 99% (active) | 90.8% (active) | 100% (active) | 99% (active) | 89.7% (active) | 100% (active) | 100% (active) | 85.8% (active) | 99% (active) | 99% (active) | 88.3% (active) | 100% (active) | 99% (active) | 84.3% (active) | 98% (active) | 98% (active) | 91.8% (active) |
| CC(=O)Oc1ccc(N=C2C=C(Cl)C(=O)C(Cl)=C2)cc1 | 5% (inactive) | 23% (inactive) | 34.5% (inactive) | 9% (inactive) | 26% (inactive) | -2.05% (inactive) | 2% (inactive) | 24% (inactive) | 33.4% (inactive) | 6% (inactive) | 14% (inactive) | -23.8% (inactive) | 9% (inactive) | 46% (inactive) | 22.7% (inactive) | 7% (inactive) | 54% (inactive) | 19.9% (inactive) |
| Oc1c(Cl)cc(-c2cc(Cl)c(O)c(Cl)c2)cc1Cl | 95% (active) | 94% (active) | 84.2% (active) | 96% (active) | 97% (active) | 89% (active) | 89% (active) | 97% (active) | 89.7% (active) | 57% (inactive) | 98% (active) | 87.6% (active) | 92% (active) | 96% (active) | 86.7% (active) | 99% (active) | 99% (active) | 84.9% (active) |
| [CH3][Sn]([CH3])([Cl])[c]1cc[c]([Sn]([CH3])([CH3])[Cl])cc1 | 26% (inactive) | 84% (active) | 78% (active) | -1% (inactive) | 50% (inactive) | 72.5% (active) | 6% (inactive) | 80% (active) | 85.5% (active) | 11% (inactive) | 63% (inactive) | 77% (active) | 10% (inactive) | 80% (active) | 81.3% (active) | 20% (inactive) | 87% (active) | 80.2% (active) |
| COC(=O)C1=C(C)N2CCSC2(C)C(C(=O)OC)C1c1cccc(Cl)c1 (stereo not drawn) | -21% (inactive) | 85% (active) | 80.3% (active) | 4% (inactive) | 77% (active) | 79.5% (active) | 0% (inactive) | 84% (active) | 82.3% (active) | 17% (inactive) | 66% (inactive) | 69.1% (inactive) | 13% (inactive) | 89% (active) | 81.5% (active) | 6% (inactive) | 90% (active) | 73.2% (active) |
| O=C(CCN1CC1)NCCc1ccccc1 | -152% (inactive) | 90% (active) | 96.6% (active) | -44% (inactive) | 48% (inactive) | 83.3% (active) | -59% (inactive) | 84% (active) | 58% (inactive) | -60% (inactive) | 73% (active) | 83.7% (active) | -72% (inactive) | 87% (active) | 67.8% (inactive) | -143% (inactive) | 90% (active) | 93.7% (active) |
| CC(=O)C(CN(C(C)C)C(C)C)C(c1ccccc1)c1c(O)c2ccccc2oc1=O (stereo not drawn) | 17% (inactive) | 17% (inactive) | 72% (active) | 11% (inactive) | 11% (inactive) | 47.4% (inactive) | 8% (inactive) | 8% (inactive) | 58.7% (inactive) | -3% (inactive) | -3% (inactive) | 58% (inactive) | 13% (inactive) | 13% (inactive) | 70.3% (active) | 12% (inactive) | 12% (inactive) | 70.1% (active) |
